Compound activity (PubChem BioAssay)
This is a sample that favours compounds with a hit; in the whole collection about 2.4% have one here.
D2 ag-1 = Beta-Arrestin HTS for Positive Allosteric Modulators of the Human D2 Dopamine Receptor: Agonists; AID 624465, 2012; hit rate 0.084% among 360,000; activation, % (concentration not given with the values); DiscoveRx PathHunter D2 beta-arrestin, luminescence, 90 min; 100% = 57 uM dopamine signal; in the data active = activation above about 40%
Target sequence (P14416 whole entry, looked up): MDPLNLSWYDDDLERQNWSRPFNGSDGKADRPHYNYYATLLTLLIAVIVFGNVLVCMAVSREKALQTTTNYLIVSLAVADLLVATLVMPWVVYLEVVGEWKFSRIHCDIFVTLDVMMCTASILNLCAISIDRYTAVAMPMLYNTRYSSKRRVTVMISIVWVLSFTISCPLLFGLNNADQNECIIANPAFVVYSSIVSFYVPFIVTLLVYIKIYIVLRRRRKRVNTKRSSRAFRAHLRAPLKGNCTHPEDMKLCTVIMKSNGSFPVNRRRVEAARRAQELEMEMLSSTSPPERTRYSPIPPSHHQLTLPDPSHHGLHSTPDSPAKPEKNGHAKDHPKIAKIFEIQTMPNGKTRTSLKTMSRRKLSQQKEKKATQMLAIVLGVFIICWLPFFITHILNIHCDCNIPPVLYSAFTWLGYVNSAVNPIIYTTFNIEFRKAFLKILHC
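DiscoveRx PathHunter D2 beta-arrestin cells (2,100/well) attached overnight, then compound-stimulated 90 min at 37 C in HBSS/10 mM HEPES/0.1% Tween-20 buffer; beta-galactosidase complementation read by luminescence after 1 h at ambient temperature. Dopamine 57 uM final (EC100) as control.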
D2 PAM-1 = Beta-Arrestin HTS for Positive Allosteric Modulators of the Human D2 Dopamine Receptor: Potentiators; D(2) dopamine receptor (Homo sapiens), P14416; DiscoveRx D2 beta-arrestin cells, luminescence, 90 min; 100% = 57 uM dopamine signal; potentiation, % (concentration not given with the values); hit rate 0.23% among 360,000; AID 624464, 2012; in the data active = potentiation above about 50%
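PathHunter beta-arrestin assay in DiscoveRx D2 cells. Compounds were added with an EC20 of dopamine (50 nM final) for 90 min at 37 deg C. Luminescence was read 1 h after detection reagent, with 57 uM dopamine as the EC100 control.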
D2 PAM-2 = HTS Assay for Positive Allosteric Modulators of the Human D2 Dopamine Receptor: Primary Screen for Potentiators; potentiation, % at 10 µM; HEK293 T-REx D2, calcium flux, EC20 dopamine potentiation; hit rate 0.34% among 340,000; D(2) dopamine receptor (Homo sapiens), P14416; AID 485347, 2010;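 active = potentiation over 3 SD above the plate norm, cut at about 30% in these data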; note: 0% is about no effect
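Potentiation of an EC20 dopamine calcium response is measured in a force-coupled, tetracycline-inducible Hek293 Trex D2 line. Compound-only kinetic reads over 180 s flag agonists before dopamine addition.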
D2 antagonist = HTS Assay for Allosteric Antagonists of the Human D2 Dopamine Receptor: Primary Screen for Antagonists; D(2) dopamine receptor (Homo sapiens), P14416; HEK293 TREx D2 cells, calcium flux, dopamine EC80; inhibition, % at 10 µM; hit rate 2% among 340,000; AID 485344, 2010; in the data active = inhibition above about 30%; inactive = below that, where a call was filed; note: 0% is about no effect
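Inhibition of EC80 dopamine-driven calcium flux, recorded kinetically, defines activity here; cells are a tetracycline-induced HEK293 T-REx line expressing force-coupled D2.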
D2 ag-2 = HTS Assay for Allosteric Agonists of the Human D2 Dopamine Receptor: Primary Screen for Agonists; D(2) dopamine receptor (Homo sapiens), P14416; AID 485358, 2010; hit rate 0.53% among 340,000; HEK293 T-REx D2 cells, calcium flux agonist mode; activation, % at 2 µM;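 active = activation over 3 SD above normal in the single-dose calcium agonist read, cut at about 30% in these data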; note: 0% is about no effect
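Calcium-flux readout, 1 cycle/sec over 180 s following compound pin transfer, in inducible HEK293 Trex D2 cells (force-coupled); dopamine controls included. Positive calcium responses during this window marked compounds as potential agonists.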
An asterisk follows results filed as active; · = no result given; ! = not active in a repeat.

SMILES	D2 ag-1	D2 PAM-1	D2 PAM-2	D2 antagonist	D2 ag-2
CCc1ccc(NC(=O)CSc2nc3c(c(=O)[nH]2)CN(Cc2ccc(C)cc2)CC3)cc1	·	·	3	·	-2
CCN(CC)CCN1C(=O)C(=O)/C(=C(/O)c2ccc(C)cc2)C1c1ccncc1 (stereo unspecified)	·	·	-4	9	-2
CCOC(=O)C1CCCN(CC(O)COc2ccccc2C(C)=O)C1 (stereo unspecified)	-1	-14	-22	-9	-1
O=C(CSc1nnc(NC(=O)c2ccccc2F)s1)Nc1ccccc1F	0	5	-9	36*	0
Cc1ccc(CC(=O)Nc2nncs2)cc1	0	4	0	47*	0
COc1cc2[nH]c(C(=O)NCc3ccccc3)cc2c(OC)c1OC	1	-21	-15	84*	-1
CCCCC(=NCCc1c(C)[nH]c2ccc(OC)cc12)C1=C(O)CC(c2ccccc2)CC1=O (stereo unspecified)	2	-20	33*	-13	6
CN(C)S(=O)(=O)c1ccc2c(c1)N(CC(=O)N1CCN(c3cccc(Cl)c3)CC1)CCS2	·	·	-4	·	0
COc1ccc(OC)c(CNc2nc3ccccc3n2CCN2CCCCC2)c1	-5	-19	-21	34*	0
COc1ccc([N+](=O)[O-])cc1NC(=O)c1csc(C)c1	1	9	7	-7	0
CCS(=O)(=O)c1ccc2oc(SCC(=O)NCCC3=CCCCC3)nc2c1	-1	-3	-1	68*	-1
Cc1cc(C)c(S(=O)(=O)N2CCN(C(=O)N(C)C)CC2)c(C)c1	-1	-6	32*	-5	0
Cc1cc(=O)[nH]c(Nc2c(C)n(C)n(-c3ccccc3)c2=O)n1	-2	3	-5	23	1
COCc1ccc(CN2CCC(C(=O)Nc3cccc(-c4cccc(Cl)c4)c3)CC2)o1	-1	-21	-14	34*	0
COc1ccc2[nH]cc(C(O)CN3CCN(c4ccccc4F)CC3)c2c1 (stereo unspecified)	-3	-16	-13	33*	13
Cc1ccc(CSc2nc3ccc(NC(=O)COc4ccccc4)cc3s2)cc1	·	·	13	·	1
O=C(COc1coc(CN2CCN(c3ccccc3F)CC2)cc1=O)Nc1ccccc1	-3	0	·	·	·
COc1ccccc1NC(=O)c1cnc(SCC(=O)N2CCCc3ccccc32)n(C)c1=O	·	·	5	·	1
O=c1cc(CSc2nnc(COc3ccccc3)n2-c2ccccc2)c2ccccc2[nH]1	0	-12	-1	3	-1
CCCCN1C(N)=NC[C@@H]1Cc1ccc(O)cc1	0	-5	8	-13	0
O=C(C1CC1)N1CCN=C1SCc1ccccc1Cl	-3	-11	4	35*	-1
COc1ccccc1/C=C/C(=O)OCC(=O)Nc1ccc2c(c1)OCCO2	-4	-9	3	-10	0
CCOc1ccc(Nc2oc(/C=C/c3cc(OC)c(OC)c(OC)c3)nc2C#N)cc1	·	·	5	·	-1
COc1ccc(-c2nc(-c3ccccc3)c(-c3ccc(F)cc3)[nH]2)c(OC)c1C	·	·	11	·	-2
Cc1ccc(CNC(=O)C2CCN(S(=O)(=O)c3c(C)noc3/C=C/c3cccs3)CC2)cc1	·	·	-11	·	0
SMILES	D2 ag-1	D2 PAM-1	D2 PAM-2	D2 antagonist	D2 ag-2
CC(=O)c1ccc(NC(=O)c2nc(-c3ccccc3)n(-c3ccccc3Cl)n2)cc1	·	·	-1	·	-1
COc1ccccc1CNC(=O)CCC1N=C2c3ccccc3N=C(SCc3ccc(C)cc3C)N2C1=O (stereo unspecified)	·	·	4	·	0
CC(=O)NC(CC(=O)NC(C)c1ccc(Cl)cc1Cl)c1ccccc1 (stereo unspecified)	-1	-16	-5	34*	-5
C=CCn1c(SCC(=O)Nc2ccc(C(=O)OCC)cc2)nnc1-c1sc(N)nc1C	-9	23	0	31*	1
COc1cc2c(cc1OC)C(COc1ccc3c(C)cc(=O)oc3c1)N(C(=O)c1ccccc1F)CC2 (stereo unspecified)	·	·	8	·	0
CCCN(CCC)C(=O)c1nn(C)c2c1CSc1ccc(C)cc1-2	·	·	-4	·	0
CCOC(=O)c1ccc(NC(=O)CSc2nnc(C3CC3)n2C)cc1	-3	-11	11	-11	0
CCN(CC)c1ccc(NS(=O)(=O)c2cc(-c3onc(C)c3C)ccc2OC)c(C)c1	·	·	1	·	0
Cc1ccc(NC(=O)/C(C#N)=C(\N)C(Cl)(Cl)Cl)nc1	0	1	19	33*	0
N/C(=N\OC(=O)c1ccc([N+](=O)[O-])cc1)c1cccnc1	9	29	5	-3	0
CCN1CCN(C(=O)Nc2ccc(OC)cc2OC)CC1	3	-5	12	49*	0
CC(C)(C)C(=O)NC(=S)NNC(=O)c1ccc(-c2ccccc2)cc1	-14	-34	-28	64*	90*
Cc1ccc(-c2cn3c(n2)sc2cc(C(=O)N4CCCCC4)ccc23)cc1	·	·	-2	·	2
O=C1C=C(c2ccccc2)OC2(CCCC2)O1	-3	-3	38*	-2	0
Cc1ccc(NC2=C(Cl)C(=O)OC2NC(=O)c2ccccc2)cc1 (stereo unspecified)	-1	-6	-4	55*	1
COc1ccccc1N1CCN(CC(O)COc2ccc3c(c2)OCO3)CC1 (stereo unspecified)	-5	-10	12	1	0
O=C(CBr)c1ccc([N+](=O)[O-])c(CS(=O)(=O)c2ccc(Cl)cc2)c1	54*	-37	-2	6	5
CCCCN(C(=O)c1c(CC)noc1C)c1c(N)n(CC(C)C)c(=O)[nH]c1=O	2	15	-8	2	0
CCOC(=O)c1c(CN2CCCCC2)n(C)c2cc(Br)c(O)c(CN(C)C)c12	-5	-6	-33	60*	0
CCCCCCOc1ccc(C2C(=O)N(C3CCCCC3)CC(=O)N2C2CCCCC2)cc1 (stereo unspecified)	·	·	-11	·	0
O=C(COC(=O)/C=C/C(=O)N1CCN(c2ccccc2)CC1)NC(c1ccccc1)c1ccccc1	-3	-1	-8	69*	0
O=C(NNC(=S)NCc1ccco1)c1ccc(Cl)s1	-3	10	3	33*	0
O=C1CSC(c2cccc([N+](=O)[O-])c2)N1Cc1ccccc1 (stereo unspecified)	7	-3	-10	30*	-1
O=C(CSc1nc2ccc(Cl)cc2[nH]1)NCCc1ccccc1	-1	-13	7	39*	0
